Among the data in ChEMBL document CHEMBL3988442, “University of Dundee, Small-Polar-MMV Screening Library” (2021) are Percent Effect values, retold here.

For the assay, the target named is AMP-activated protein kinase, AMPK (Homo sapiens) (UniProt P54646+O43741+P54619+Q9UGJ0+Q9Y478+Q13131+Q9UGI9). Nature of the assay: AMP-dependent Kinase enzyme assay. An in vitro enzyme assay that detects ADP turnover that is directly proportional to AMPK activity. This uses naive AMPK that is activated during the assay with MK-8722. The assay is classed as functional. More on the design: scale not given: direction of the effect not stated beside the values. To be noted: 30 µM.

Take `CCS(=O)(=O)NCC(=O)N1CCC(c2cc3ccccc3[nH]2)CC1`: the Percent Effect is 6.95%.
Then `Cc1nn(C)c(C)c1C1CCCN1C(=O)c1cc(C(N)=O)cs1` (stereo not given), with -0.756%.
Turning to `Cc1noc(C)c1CC(=O)N1CCCC(n2ccnc2C)C1` (stereo not given), the Percent Effect is -4.43%.
Then `CC(CO)NS(=O)(=O)c1cccc(C(C)C)c1` (stereo not given), with -0.593%; and `COc1cc(Br)c(S(=O)(=O)NC(=O)C(C)OC)cc1OC` (stereo not given), with -6.43%.
On to `Cc1cc(C(=O)NCCC2CCN(C)CC2)ccc1N(C)S(C)(=O)=O`, for which the Percent Effect was found to be 6.31%.
Then `Cc1ccc(C(CNC(=O)c2cc(=O)c3ccccc3[nH]2)N(C)C)cc1` (stereo not given), with 6.26%; and `CCOC(=O)C1(O)CCN(C(=O)Nc2cccc(F)c2)CC1`, with -1.01%; and `CC(=O)NCCCNC(=O)N1CCN(c2cc(F)ccc2F)CC1`, with 6.39%.
As for `Cc1cc(NC(C)c2nnn[nH]2)n2nc(C)c(C)c2n1` (stereo not given), the figure is 20.6%.
As for `CCn1cc(NC(=O)c2cccc(CN3C[C@@H](C)O[C@@H](C)C3)c2)nn1`, the Percent Effect amounted to 1.85%.
Then `CN(C)S(=O)(=O)N1CCOC(c2cccc(-c3cncnc3)n2)C1` (stereo not given), with 9.99%; and `Cc1nc2n(n1)CC(NCc1ccc(Cl)c3cccnc13)CC2` (stereo not given), with 9%.
Then `Cc1nc(CN2CCc3ccc(S(N)(=O)=O)cc32)oc1C`, with -7.39%; and `CCn1nc(C)c(C(=O)N2C[C@@H](CN(C)C)[C@@H](CO)C2)c1C`, with -14.6%.
As for `Fc1ccccc1CN1CCC[C@H](Cn2nnc(-c3cccs3)n2)C1`, the figure is 4.46%; as for `O=C(NCC1CCS(=O)(=O)C1)N(Cc1ccccn1)C1CC1` (stereo not given), -6.01%.
For the molecule `O=C(NCc1ccc(Br)c(F)c1)Nc1cn[nH]c1`, the Percent Effect is -0.537%.
In the case of `CS(=O)(=O)CC1(CNc2c(C#N)cnc3ccc(Cl)cc23)CC1`, the Percent Effect stood at 5.05%.
Then `CC(=O)c1ccc(-c2cnn(CC(=O)Nc3ccnn3C)c2)nc1`, with 6.15%; and `CNCC(=O)NC1CC(C)(C)Cc2nc(C(C)(C)C)ncc21` (stereo not given), with -7.88%; and `CCN(CCOC)C(=O)c1ccc2c(c1)nc(N1CC[C@H](O)C1)n2C`, with 3.21%.
As for `Cc1ncsc1C(=O)N[C@@H](Cc1ccccc1)C(N)=O`, the figure is 8.09%.
Then `NC(=O)c1ccc(NC2CCOC3(CCCC3)C2)nn1` (stereo not given), with 0.506%; and `Cc1n[nH]c(C)c1NC(=O)NCc1cc[nH]n1`, with -7.26%.
Take `CS(=O)(=O)NCC1CCCN(Cc2ccccc2F)C1` (stereo not given): the Percent Effect was -6.5%.
As for `Cc1nccn1CCCN1CCC(c2nccn2CC2CCC2)CC1`, the figure is -9.78%; as for `CC(CC(=O)c1ccco1)NC(=O)c1ccon1` (stereo not given), 9.56%; as for `Cc1cc(NC(=O)C(C)NCCn2cccn2)no1` (stereo not given), -0.416%.
As for `COc1cccc(CC(=O)N2CCc3ncnc(NCCO)c3CC2)c1`, the figure is -1.01%.
Turning to `CCC1COCCN1C(=O)NCc1nccn1Cc1ccccc1` (stereo not given), the Percent Effect is -0.566%.
As for `NC(=O)C1CCN(c2ccc(C(=O)N3CCc4ccccc43)cn2)C1` (stereo not given), the figure is 6.03%.
As for `CC(=O)Nn1ccc2c(nnc3c(-c4ccc(F)cc4)cnn32)c1=O`, the figure is 10.3%.
Then `O=S(=O)(N1CCOCC1)N1CCCCC1CCn1cccn1` (stereo not given), with 29.5%; and `CNC(=O)Cc1ccccc1NC(=O)N[C@H]1c2ccccc2C[C@H]1O`, with 0.934%; and `CN(CCCOc1ccccc1Cl)C(=O)CN1C(=O)CCNC1=O`, with 7.42%.
Turning to `CC1CN(C)CCN1C(=O)c1cccn1Cc1cccs1` (stereo not given), the Percent Effect was found to be 3.93%.
With `CN(Cc1ccccc1F)Cc1cc2c(cc1Br)OCCO2`, the Percent Effect is -3.17%.
As for `O=C(Cn1ccc(=O)[nH]c1=O)NCc1cccnc1OCC(F)(F)F`, the figure is -4.52%; as for `O=C(NCCc1nccs1)N1CCC(n2cccc2)CC1`, -2.66%.
Then `O=C(c1cccnc1)N1CCC(Oc2cccc(C(F)(F)F)c2)CC1`, with -1.51%; and `O=C(NCc1cccnc1N1CCCCC1)c1ccc2c(c1)OCO2`, with -2.38%.
As to `CC(C)N1CCC(CC(=O)NCCc2cc(O)ncn2)CC1`, the Percent Effect is -10.1%.
Then `CCC1(CC)CC(=O)N(CC(O)c2cc(F)ccc2F)C1=O` (stereo not given), with 11.8%.
As for `COC(=O)C(NC(=O)c1ccc(C)cc1C)c1cccnc1` (stereo not given), the figure is 2.32%.
As to `O=C(c1cc(C2CC2)nc2onc(-c3ccccc3)c12)N1CC(O)C1`, the Percent Effect amounted to 2.65%.
Consider `NC(=O)NC(CC(=O)N1CCc2sccc2C1)c1ccccc1F` (stereo not given), for which the Percent Effect was found to be 3.63%.
As for `Cc1nnc(CN(Cc2ccco2)Cc2cccc3c2OCO3)n1C`, the figure is -4.86%; as for `NC(=O)COc1cccc(Cn2cc(Br)cn2)c1`, 3.8%; as for `CCNC(=O)CN1CCc2c(Br)ccc(F)c2C1`, -1.06%.
As for `O=C(NCCCn1ccnc1)C1COCC(=O)N1Cc1ccccc1` (stereo not given), the figure is 3.38%; as for `COCCN(C)C(=O)NCCc1coc(-c2ccc(C)cc2)n1`, -3.83%.
As for `Cc1ccccc1Oc1ncccc1CNC(=O)Cn1cccnc1=O`, the figure is -5.58%; as for `CN(Cc1nc(CS(C)(=O)=O)no1)c1ccccc1`, 0.0849%.
On to `Cc1cccnc1NC(=O)c1ccc(F)c(S(=O)(=O)NC2CC2)c1`, for which the Percent Effect was -4.18%.
Then `CCCc1nc(NC2(COC)CCCC2)c2cnn(C)c2n1`, with 7.33%; and `Cc1cc(N2CCN(Cc3ccsc3)C(CCO)C2)nc(N)n1` (stereo not given), with 0.121%.
With `CN(Cc1cc(Br)cn1C)C(=O)c1cccnc1`, the Percent Effect was -0.766%.
As to `CC(=O)c1cnc(NCCN2CCCC(c3ccccc3)C2)nc1C` (stereo not given), the Percent Effect was -7.52%.
As for `Cc1noc(CNc2cc3c(cc2Cl)NC(=O)CO3)n1`, the Percent Effect is 1.17%.
